The list is not random: actives were taken first. Their share in the collection is about 8.8%.
HPGD block = qHTS Assay for Inhibitors of HPGD (15-Hydroxyprostaglandin Dehydrogenase) | 150,000 compounds, 4.3% hits | 15-hydroxyprostaglandin dehydrogenase [NAD(+)] (Homo sapiens), P15428 | purified HPGD, NADH fluorescence kinetic, PGE2 substrate | Potency, µM, for the others: at the top dose activity change, negative = inhibition, most hits filed as inhibitors; active = well fitted inhibition curve with a large enough effect, not every such curve was filed as active; inconclusive = small, poorly fitted or top-dose-only effect, or another doubt; inactive = no such curve, though single readings can be large or run the other way; note: % is set by controls: 0 for no effect and ±100 for the full control effect
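20 nM HPGD preincubated 15 min at room temperature with compound in 50 mM Tris-HCl pH 8, 0.01% Tween 20. Started with 1 mM NAD+ and 30 uM prostaglandin E2; NADH fluorescence (360/450 nm) read 5 times over 30-s intervals, last minus first.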
ALDH1A1 block = qHTS Assay for Inhibitors of Aldehyde Dehydrogenase 1 (ALDH1A1) | Aldehyde dehydrogenase 1A1 (Homo sapiens), P00352 | Purified ALDH1A1, NADH fluorescence, propionaldehyde substrate | Potency, µM (series often up to 75.3 µM), without a hit: at the highest dose activity, negative = inhibition, actives largely listed as inhibitors | 220,000 compounds, 7.3% hits; active = well fitted inhibition curve with a large enough effect, not every such curve was filed as active; inconclusive = small, poorly fitted or top-dose-only effect, or another doubt; inactive = no such curve, though single readings can be large or run the other way;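 note: plate controls were no enzyme wells and a reference inhibitor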
Target sequence (P00352 whole entry, looked up): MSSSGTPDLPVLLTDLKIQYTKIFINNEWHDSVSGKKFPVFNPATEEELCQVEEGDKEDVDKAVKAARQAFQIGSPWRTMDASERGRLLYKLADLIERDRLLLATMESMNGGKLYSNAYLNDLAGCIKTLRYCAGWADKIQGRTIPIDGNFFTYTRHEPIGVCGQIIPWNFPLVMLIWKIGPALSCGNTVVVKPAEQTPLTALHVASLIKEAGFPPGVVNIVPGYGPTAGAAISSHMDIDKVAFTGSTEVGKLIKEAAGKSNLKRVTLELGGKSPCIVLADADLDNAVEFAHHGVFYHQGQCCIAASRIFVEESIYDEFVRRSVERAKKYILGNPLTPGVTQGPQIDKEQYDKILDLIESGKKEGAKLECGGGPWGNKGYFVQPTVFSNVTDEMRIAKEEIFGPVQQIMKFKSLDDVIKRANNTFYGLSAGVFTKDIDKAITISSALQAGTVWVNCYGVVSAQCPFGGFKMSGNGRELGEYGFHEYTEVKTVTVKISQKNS
HTT ATP protect = qHTS Multiplex Assay to Identify Dual Action Probes in a Cell Model of Huntington: Cytoprotection (ATP); PC12 HTT-Q103 induced, cytoprotection, ATP luminescence, 40 h; Potency, µM (doses to about 56.4 µM), inactives show cytoprotection (ATP increase), most hits filed as activators; 230,000 compounds, 0.14% hits; AID 1471, 2008; note: % of control where 0% means no effect; nearly all actives have a fitted effect of over 45% in size
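Compounds added alongside 100 nM tebufenozide, which induces toxic Q103 huntingtin exon 1-GFP in stable PC12 cells; surviving cells quantified by luminescent ATP measurement. Medium: phenol red-free DMEM, 5% equine and 5% calf serum.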
LMNA splice mod = qHTS Assay for Modulators of Lamin A Splicing. 200,000 compounds, 0.01% hits. Potency, µM (highest dose often 46.1 µM), without a hit: at the top dose ratio change, negative = inhibition, usual class: inhibitors. HeLa LMNA splicing GFP/RFP minigene ratio, 48 h; active = well fitted inhibition curve with a large enough effect in the signal ratio, with a control signal flat, not every such curve was filed as active; inconclusive = small, poorly fitted or top-dose-only effect, or effect the other way, or a change in a side signal; the % refers to the signal ratio; note: % is set by controls: 0 for no effect and ±100 for the full control effect
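S3 HeLa stable clones carrying a lamin A-EGFP splicing minigene plus DsRed2 were seeded at 600 cells/well in Opti-MEM with 2% FBS, pin-dosed and incubated 48 h at 37°C. Acumen cytometry (488 nm) gave the GFP/RFP total-intensity ratio.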
HttQ103 aggreg = qHTS Multiplex Assay to Identify Dual Action Probes in a Cell Model of Huntington: Aggregate Formation (GFP) | PC12 HttQ103-GFP aggregates, Acumen cytometry, 40 h | Potency, µM (highest dose often 46.1 µM), inactives show top-dose activity change, negative = inhibition, usual class: inhibitors | 220,000 compounds, 1.1% hits; note: % is set by controls: 0 for no effect and ±100 for the full control effect; nearly all actives have a fitted effect of over 60% in size
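PC12 cells stably carrying ecdysone-inducible HTT exon 1 Q103–GFP were induced with tebufenozide (100 nM final) and treated with library compounds in titration. GFP aggregates in lysates were counted by laser scanning cytometry.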
* marks the source's active call; other numbers are inactive results; ? = inconclusive; · = no result given; [ ] = dose if it differs, or a comment. Unless noted, calls come from the whole dose curve; as a rule, active = well fitted curve in the direction sought with a large enough effect; inconclusive = small, poorly fitted or top-dose-only effect, or another doubt; inactive = no such curve, though single readings can be large; an effect the other way counts as inactive or inconclusive. Potency is the fitted concentration of half-maximal effect.

SMILES | HPGD block | ALDH1A1 block | HTT ATP protect | LMNA splice mod | HttQ103 aggreg
O=C1CC(Sc2ncccn2)C(=O)N1c1ccccc1 (configuration not stated) | -9.6% | 22.4µM* | 7.5% | 4.9% | 10.5%[9.22 µM]
Cc1nn2c(=O)cc(COC(=O)c3ccc(NC(=O)C4CCCCC4)cc3)nc2s1 | · | · | · | 11.4%[46 µM] | ·
Cc1c(CCOC(=O)CC23CC4CC(CC(C4)C2)C3)sc[n+]1Cc1ccccc1 | 5.8% | ? | -60.0% | 3.5% | 11.2µM*
Cc1cc(C)n(CCc2nc3c4ccccc4n(CC#N)c(=O)n3n2)n1 | -9.2% | 11.2µM* | 5.6% | 15.7% | 3.4%
COCc1nnc(NC(=O)CSc2ccccc2)s1 | -3.6% | 2.7% | 3.1% | 3.1% | -6.0%
Cc1ccc(N2C(=O)CC(Sc3ccccc3C(=O)O)C2=O)cc1C (configuration not stated) | · | 0.447µM* | -23.0% | ? | -7.6%[9.22 µM]
Cc1ccc(N2C(=O)CSC23C(=O)N(CC(=O)NC2CCCCC2)c2ccccc23)cc1 (configuration not stated) | · | · | · | -16.3%[46 µM] | ·
CCN(CC)C(=O)COc1ccc(CC(=O)O)cc1OC | -3.1% | -0.8% | -14.3% | 1.6% | -13.9%
CC1=CC(C)C2C(=O)N(O)C(=O)C2C1 (configuration not stated) | 1.9% | 14.1µM* | 10.5% | -2.6% | -25.7%
COc1ccc(CCN2C(=O)CC(N3CCOCC3)C2=O)cc1OC (configuration not stated) | -13.3% | ? | 30.1%[10 µM] | -3.9% | -10.5%
Cc1cc(C(=O)Nc2sc3c(c2C#N)CCCC3)no1 | 28.2µM* | 11.2µM* | -31.4%[10 µM] | -15.7% | -10.4%
O=C(CSc1cn(Cc2ccccc2)c2ccccc12)Nc1nccs1 | -10.4% | 14.1µM* | -26.7% | 7.0% | -5.4%
N#CCCN(C(=O)CCl)c1cccc(Cl)c1 | · | 0.112µM* | -115.8% | · | 17.8µM*
COc1ccc(CNC(=O)C(c2ccncc2)N(C(=O)Cc2cccs2)c2ccccc2)cc1 (configuration not stated) | -2.5% | -7.1% | 2.3%[10 µM] | -2.1% | 14.5%
O=C(N/N=C/c1cccc2cccnc12)c1ccccc1O | · | · | -33.5%[10 µM] | · | -9.9%[9.22 µM]
COc1ccc(NC(=O)[C@@H]2[C@@H]3C(=O)N(C4CCCCC4)C(=O)[C@@H]3C3c4ccccc4C=CN32)cc1 (some centres not stated) | -27.8% | 0.501µM* | -13.3% | 3.2% | -16.2%
Cc1ccc(-c2noc(CN3CCCCC3)n2)cc1 | -8.2% | 5.6% | -32.2% | 8.3% | 20.1%
Cc1ccc(N2C(N)=C(C#N)C(c3cccs3)C3=C2CC(C)(C)CC3=O)cc1 (configuration not stated) | ? | ? | 5.5% | ? | -3.8%
CCC1CCCCN1C(=O)C1CC(c2cc(Cl)c(OC)cc2OC)=NO1 (configuration not stated) | 14.1µM* | ? | -3.8% | -7.7% | -8.4%
Cc1c(N=C2C=C(Br)C(=O)C(Br)=C2)c(=O)n(-c2ccccc2)n1C | · | 10µM* | 12.2%[10 µM] | · | ?
CC(C)(C)C1CCC(=NNC(=O)CC(=O)NCc2ccccc2)CC1 (configuration not stated) | -10.3% | -7.2% | · | -2.8% | 5.1%
CC(C)(C)NC(=O)CN(Cc1ccc2c(c1)OCO2)C(=O)CNC(=O)c1cccs1 | · | -1.4% | 19.3%[10 µM] | -9.3%[46 µM] | 17.1%[9.22 µM]
CCCOc1ccc(N2C(=O)CC(SCc3nc4ccccc4[nH]3)C2=O)cc1 (configuration not stated) | · | 15.8µM* | 5.7%[10 µM] | ? | 0.6%[9.22 µM]
COc1ccc(-n2c(SCC(=O)N3CCCc4ccccc43)nc3c([nH]c4ccccc43)c2=O)cc1 | · | · | · | -7.7%[46 µM] | ·
CCOc1ccc(S(=O)(=O)N/N=C(\C)Cc2ccc(OC)cc2)cc1 | · | 2.82µM* | -21.5% | -19.5%[46 µM] | 10.4%
SMILES | HPGD block | ALDH1A1 block | HTT ATP protect | LMNA splice mod | HttQ103 aggreg
Cc1cc(C)c(C#N)c(SCC(=O)N2CCN(Cc3ccccc3)CC2)n1 | -21.0% | 20µM* | -11.5% | -2.9% | ?
CC(=O)c1ccccc1OC(=O)COc1ccc(Cl)cc1C | · | -4.5% | -18.0% | · | 6.2%
COc1ccc(S(=O)(=O)NC(CC(=O)NCc2ccco2)c2ccco2)cc1 (configuration not stated) | -10.1% | ? | -31.8% | 8.6% | -2.3%
Cc1cc(=O)[nH]c2nnc(SCC(=O)Nc3ccc(OC(F)(F)F)cc3)n12 | · | · | · | 14.4%[46 µM] | ·
CCCC(=O)Nc1cc(C(F)(F)F)ccc1N1CCOCC1 | · | 3.16µM* | -29.6% | 12.3%[46 µM] | 10.0%
FC(F)(F)c1cnc(NNC(=S)Nc2cccnc2)c(Cl)c1 | · | 2.24µM* | -112.6% | ? | ?
CC1=CN2C(=N)/C(=C/c3ccco3)C(=O)N=C2S1 | -21.5% | 12.6µM* | · | ? | 4.9%
CC(C)Oc1ccc(CNC(=O)c2cnc3sc(N4CCCCCC4)nn3c2=O)cc1 | · | · | · | 1.3%[46 µM] | ·
CCN=C1S/C(=C\c2ccc(-c3cccc(C(=O)O)c3)o2)C(=O)N1CC | · | ? | 11.7%[10 µM] | · | 1.1%
Cc1cc(C)c(C#N)c(SCC(=O)N(C)C2CCCCC2)n1 | -26.4% | 17.8µM* | -4.9% | ? | -4.2%
CCCc1[nH]n(-c2nc3ccccc3s2)c(=O)c1C=NCC1CCCO1 (configuration not stated) | -19.7% | 25.1µM* | -27.4%[10 µM] | -4.0% | -11.4%
COc1cc(-c2nc(-c3ccc4c(c3)[nH]c(=O)n4C)no2)cc(OC)c1OC | · | · | · | -2.8%[46 µM] | ·
COc1ccc(C2/C(=C(/O)c3ccc4c(c3)CC(C)O4)C(=O)C(=O)N2CCN2CCOCC2)cc1 (configuration not stated) | -10.9% | -8.2% | -14.4%[0.074 µM] | 8.2% | 3.8%
COC(=O)c1ccccc1NC(=O)C(C)Oc1ccccc1 (configuration not stated) | -5.1% | 7.2% | 10.6%[10 µM] | -1.5% | -13.2%
COC(=O)C1C(=O)C2=C(CC1C)NC(C)=C(C(=O)OC(C)C)C2c1ccc(C)o1 (configuration not stated) | -5.7% | -13.4% | 1.5% | -8.3% | 8.1%
